Results from PubChem BioAssay (NCI).
Compounds without any hit were thinned out: in the full panel of roughly 83,000, 20% have a hit.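 Each cell line was grown in a 96-well plate and treated with one concentration of compound for 48 hours. Values below 10 were considered active.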 Activity calls are given as the source filed them.

system: OVCAR-3 ovarian; assay: NCI-60 one-dose screen, 48 h (100 = growth as untreated, 0 = no growth, -100 = all killed); conditions: 10 µM unless noted

Row | Compound | growth
1 | CCOC(=O)c1ccccc1OC(=O)NNc1ccccc1 | 77.7% (inactive)
2 | CC(=O)n1c2ccccc2c2ccccc21 | 114% (inactive)
3 | CSc1ccc2c(c1)N(CCC1CCCCN1C)c1ccccc1S2 (stereo not drawn) | 92.3% (inactive)
4 | O=C(/C=C/c1cc2ccccc2[nH]c1=O)c1ccc(O)cc1 | -18.8% (active)
5 | COc1ccc(-c2c(-c3cc(OC)c(OC)c(OC)c3)noc2N)cc1 | -29.7% (active)
6 | Clc1ccc(-c2nc(-c3cccs3)no2)c(Cl)c1 | 99.2% (inactive)
7 | CC(C)C/C(=N\NC(=O)c1ccncc1)c1cc(Cl)ccc1O | 11.1% (inactive)
8 | COc1ccc(/C=N/NC(=O)c2ccc(S(C)(=O)=O)cc2)cc1OC | 108% (inactive)
9 | CO[C@H]1/C=C/O[C@@]2(C)Oc3c(C)c(O)c4c(O)c(c(/C=N/N5CCN(C)CC5)c(O)c4c3C2=O)NC(=O)/C(C)=C\C=C\C(C)[C@H](O)[C@@H](C)[C@@H](O)[C@@H](C)[C@@H](OC(C)=O)[C@@H]1C (stereo partly drawn) | 107% (inactive)
10 | COc1cc(/C=C/C(=O)c2ccc(F)cc2)ccc1OCCCCCOc1cc2c(cc1OC)C(=O)N1CCCC1C=N2 (stereo not drawn) | -8.63% (active)
11 | CCCCOc1ccc(C(C)(C)c2ccc(OCCCC)cc2)cc1 | 106% (inactive)
12 | CCCCCCCC/C=C/CCCCCCCC1=NC(C)(C)CN1CCO | 32.8% (inactive)
13 | COc1cc(/C=C2\COc3ccc(O)c(O)c3C2=O)cc(OC)c1 | -32.3% (active)
14 | CCCCCCCC/C=C/CCCCCCCC1=NC(C)(C)CN1CC(C)O (stereo not drawn) | 31% (inactive)
15 | O=C1N(C2CCCCC2)C(=O)N1C1CCCCC1 | 59.7% (inactive)
16 | CC12CCC3C(CCC4CC(=O)/C(=C\O)CC43C)C1CCC(=O)O2 (stereo not drawn) | 114% (inactive)
17 | Nc1ccccc1-c1ccc([N+](=O)[O-])cc1 | 71.7% (inactive)
18 | CC(C)COCC(CN(Cc1ccccc1)c1ccccc1)N1CCCC1 (stereo not drawn) | 72.4% (inactive)
19 | ClC1=C(Cl)C(Cl)=C(Cl)C1=Cc1ccc(Cl)cc1 | -96.8% (active)

Row | Compound | growth
20 | O=C(Cc1ccccn1)C(F)(F)C(F)(F)C(F)(F)F | 112% (inactive)
21 | CC1=C(C(=O)Nc2ccccc2)C(c2ccc3c(c2)OCCO3)NC(=O)N1 (stereo not drawn) | 106% (inactive)
22 | O=C(/C=C/c1ccccc1)CC(c1ccccc1)N1CCOCC1 (stereo not drawn) | 78.9% (inactive)
23 | COc1cccc(/C=C2\COc3ccc(O)c(O)c3C2=O)c1OC | -18.1% (active)
24 | Cc1cc(CC(=O)O)n(C)c1C(=O)c1ccc(Cl)cc1 | 118% (inactive)
25 | CCOc1cc(C(C)(C)C)ccc1C1=N[C@H](c2ccc(Cl)cc2)[C@H](c2ccc(Cl)cc2)N1C(=O)N1CCN(CC#Cc2cccc3c2CN([C@@H]2CCC(=O)NC2=O)C3=O)CC1 | 41.1% (inactive)
26 | CCCCCCCCCCCCCCCCCC1=NC(C)(C)CN1CCO | -9.27% (active)
27 | COc1ccc(OC)c(/C=C/c2nc(=S)n(-c3ccc(Cl)cc3)[nH]2)c1 | 29.4% (inactive)
28 | Clc1ccccc1[C@@H]1C[C@@H]2Cc3cc(Br)c4ccccc4c3N1O2 | -8.24% (active)
29 | CCCCC(C#N)C(N)=O (stereo not drawn) | 108% (inactive)
30 | Cc1cccc(Cl)c1NC(=O)c1ccc2nc(NC(=O)NC3CC(C)(C)NC(C)(C)C3)sc2c1 | 99.7% (inactive)
31 | Cc1c(C(N)=O)sc2c1C(=O)N(Cc1ccccc1)C1=NN=C(c3ccc(Cl)cc3)CN12 | 31.5% (inactive)
32 | ClC1=C(Cl)C(=C2C(Cl)=C(Cl)C(Cl)=C2Cl)C(Cl)=C1Cl | 114% (inactive)
33 | Clc1ccc(-n2cnc3c(Cl)ncnc32)cc1Cl | 98.9% (inactive)
34 | OC(c1cc(C(F)(F)F)nc2c(C(F)(F)F)cccc12)C1CCCCN1 (stereo not drawn) | 73.7% (inactive)
35 | CC[C@]1(O)CC2CN(CCc3c([nH]c4ccccc34)[C@@](C(=O)OC)(c3cc4c(cc3OC)N(C)[C@H]3[C@@](O)(C(=O)OC)[C@H](OC(C)=O)[C@]5(CC)C=CCN6CC[C@]43[C@@H]65)C2)C1 (stereo partly drawn) | -56% (active)
36 | CC1CC(C)/C(=N/NC(N)=O)C(C(O)CC2CCC(=O)NC2=O)C1 (stereo not drawn) | 53.6% (inactive)
37 | CN1C(=O)/C(=C/c2nc(-c3cccc(F)c3)n3ccccc23)c2ccccc21 | 60.6% (inactive)
38 | O=C1OCCCCCCCCCC#Cc2ccccc21 | 122% (inactive)

system: HS 578T breast; assay: as above; conditions: 10 µM unless noted

Row | Compound | growth
39 | CSc1ccc2c(c1)N(CCC1CCCCN1C)c1ccccc1S2 (stereo not drawn) | 47.6% (inactive)
40 | O=C(/C=C/c1cc2ccccc2[nH]c1=O)c1ccc(O)cc1 | -27.2% (active)
41 | COc1ccc(-c2c(-c3cc(OC)c(OC)c(OC)c3)noc2N)cc1 | 30% (inactive)
42 | Clc1ccc(-c2nc(-c3cccs3)no2)c(Cl)c1 | 96.1% (inactive)
43 | COc1ccc(/C=N/NC(=O)c2ccc(S(C)(=O)=O)cc2)cc1OC | 102% (inactive)
44 | CO[C@H]1/C=C/O[C@@]2(C)Oc3c(C)c(O)c4c(O)c(c(/C=N/N5CCN(C)CC5)c(O)c4c3C2=O)NC(=O)/C(C)=C\C=C\C(C)[C@H](O)[C@@H](C)[C@@H](O)[C@@H](C)[C@@H](OC(C)=O)[C@@H]1C (stereo partly drawn) | 109% (inactive)
45 | COc1cc(/C=C/C(=O)c2ccc(F)cc2)ccc1OCCCCCOc1cc2c(cc1OC)C(=O)N1CCCC1C=N2 (stereo not drawn) | -24.8% (active)
46 | CCCCOc1ccc(C(C)(C)c2ccc(OCCCC)cc2)cc1 | 105% (inactive)
47 | CCCCCCCC/C=C/CCCCCCCC1=NC(C)(C)CN1CCO | 35.1% (inactive)
48 | COc1cc(/C=C2\COc3ccc(O)c(O)c3C2=O)cc(OC)c1 | 21.8% (inactive)
49 | CCCCCCCC/C=C/CCCCCCCC1=NC(C)(C)CN1CC(C)O (stereo not drawn) | 3.01% (active)
50 | CC(C)COCC(CN(Cc1ccccc1)c1ccccc1)N1CCCC1 (stereo not drawn) | 81.6% (inactive)
51 | ClC1=C(Cl)C(Cl)=C(Cl)C1=Cc1ccc(Cl)cc1 | -12.2% (active)
52 | O=C(Cc1ccccn1)C(F)(F)C(F)(F)C(F)(F)F | 102% (inactive)
53 | CC1=C(C(=O)Nc2ccccc2)C(c2ccc3c(c2)OCCO3)NC(=O)N1 (stereo not drawn) | 101% (inactive)
54 | COc1cccc(/C=C2\COc3ccc(O)c(O)c3C2=O)c1OC | 17.3% (inactive)
55 | Cc1cc(CC(=O)O)n(C)c1C(=O)c1ccc(Cl)cc1 | 110% (inactive)
56 | CCOc1cc(C(C)(C)C)ccc1C1=N[C@H](c2ccc(Cl)cc2)[C@H](c2ccc(Cl)cc2)N1C(=O)N1CCN(CC#Cc2cccc3c2CN([C@@H]2CCC(=O)NC2=O)C3=O)CC1 | 16.9% (inactive)
57 | CCCCCCCCCCCCCCCCCC1=NC(C)(C)CN1CCO | -38.4% (active)
58 | COc1ccc(OC)c(/C=C/c2nc(=S)n(-c3ccc(Cl)cc3)[nH]2)c1 | 98.7% (inactive)
59 | Clc1ccccc1[C@@H]1C[C@@H]2Cc3cc(Br)c4ccccc4c3N1O2 | 28.4% (inactive)
60 | CCCCC(C#N)C(N)=O (stereo not drawn) | 101% (inactive)
61 | Cc1cccc(Cl)c1NC(=O)c1ccc2nc(NC(=O)NC3CC(C)(C)NC(C)(C)C3)sc2c1 | 30.8% (inactive)
62 | Cc1c(C(N)=O)sc2c1C(=O)N(Cc1ccccc1)C1=NN=C(c3ccc(Cl)cc3)CN12 | 78.2% (inactive)
63 | ClC1=C(Cl)C(=C2C(Cl)=C(Cl)C(Cl)=C2Cl)C(Cl)=C1Cl | 94.1% (inactive)
64 | OC(c1cc(C(F)(F)F)nc2c(C(F)(F)F)cccc12)C1CCCCN1 (stereo not drawn) | 62.4% (inactive)
65 | CC[C@]1(O)CC2CN(CCc3c([nH]c4ccccc34)[C@@](C(=O)OC)(c3cc4c(cc3OC)N(C)[C@H]3[C@@](O)(C(=O)OC)[C@H](OC(C)=O)[C@]5(CC)C=CCN6CC[C@]43[C@@H]65)C2)C1 (stereo partly drawn) | 29.7% (inactive)
66 | CC1CC(C)/C(=N/NC(N)=O)C(C(O)CC2CCC(=O)NC2=O)C1 (stereo not drawn) | 10% (inactive)
67 | CN1C(=O)/C(=C/c2nc(-c3cccc(F)c3)n3ccccc23)c2ccccc21 | 33% (inactive)
68 | O=C1OCCCCCCCCCC#Cc2ccccc21 | 108% (inactive)
